From PubChem
pAkt inh: HTS Assay for Inhibitors of Akt Phophorylation: Primary Screen; Neuro2A IGF-stimulated pAkt S473 HTRF, 20 min; active compounds read low; activity change, % for hits at 50 µM; actives 0.32% (n = 360,000); AID 651550, 2012; in the data active = activity change below about -80%; inconclusive = mostly about -51% to -80%
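Single-point screen (50 µM final compound) in Neuro2A cells stimulated 20 min with 6 nM IGF at 37 deg C. After lysis, Ser473-phosphorylated Akt read by HTRF (ex 330 nm, em 615/665 nm) as the 665/615 ratio.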
Menin-MLL TR inh: qHTS Assay for Inhibitors Targeting the Menin-MLL Interaction in MLL Related Leukemias: Competition With Texas Red Labeled MLL-derived Mutant Peptide; AID 1768, 2009; Potency, µM (highest dose often 61.6 µM), actives largely listed as inhibitors; O00255; actives 0.23% (n = 270,000); Menin + Texas Red MLL mutant peptide, fluorescence polarization; active = well fitted inhibition curve with a large enough effect in the polarisation, with a control signal flat, not every such curve was filed as active; inconclusive = small, poorly fitted or top-dose-only effect, or effect the other way, or a change in a side signal; inactive = no such curve, though single readings can be large or run the other way; the % refers to the polarisation
CXXC DNA block: qHTS Fluorescence Polarization Assay for Inhibitors of MLL CXXC domain - DNA interaction | AID 2662, 2010 | actives 0.037% (n = 290,000) | Potency, µM (titrated, usually from 115 µM), most hits filed as inhibitors | MLL-CXXC / FITC-HOXA9 DNA fluorescence polarization; active = well fitted inhibition curve with a large enough effect in the polarisation, with a control signal flat, not every such curve was filed as active; inconclusive = small, poorly fitted or top-dose-only effect, or effect the other way, or a change in a side signal; inactive = no such curve, though single readings can be large or run the other way; the % refers to the polarisation
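Steps: dispense CXXC domain solution (7 uM) → pin compounds or unlabeled HOX-A9 DNA control → 5 min ambient → add FLSN-HOX-A9 solution (50 nM) → spin → 30 min ambient → fluorescence polarization. Tris pH 7.5/NaCl/DTT/BSA buffer.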
mIDH1 inhibitor: qHTS for Inhibitors of mutant isocitrate dehydrogenase 1 (IDH1): qHTS; AID 602179, 2012; Potency, µM (highest dose often 76.6 µM), most hits filed as inhibitors; IDH1-R132H enzyme, NADPH consumption, diaphorase/resazurin fluorescence; actives 0.093% (n = 390,000); also: nearly all actives have a fitted effect of over 65% in size
Target sequence (O75874 whole entry R132H, stated change not applied): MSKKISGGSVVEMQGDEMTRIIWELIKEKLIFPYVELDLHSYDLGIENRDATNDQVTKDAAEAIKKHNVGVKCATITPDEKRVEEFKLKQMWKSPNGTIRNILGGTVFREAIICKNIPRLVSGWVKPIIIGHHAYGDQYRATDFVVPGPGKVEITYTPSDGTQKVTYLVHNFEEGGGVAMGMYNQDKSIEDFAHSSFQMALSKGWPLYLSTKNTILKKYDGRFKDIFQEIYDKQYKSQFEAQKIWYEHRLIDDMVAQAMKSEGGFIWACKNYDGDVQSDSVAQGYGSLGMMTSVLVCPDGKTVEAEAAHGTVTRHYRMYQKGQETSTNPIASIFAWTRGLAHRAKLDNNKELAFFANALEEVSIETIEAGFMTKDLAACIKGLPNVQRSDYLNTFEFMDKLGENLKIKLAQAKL
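IDH1-R132H (0.5 ug/mL dispensed) in pH 7.5 Tris buffer was preincubated 30 min with compound, then given a substrate mix of 0.016 mM NADPH and 2 mM alpha-KG for 80 min at room temperature; remaining NADPH was read by diaphorase/resazurin fluorescence.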
LDHA block: qHTS assay for inhibitors of human lactate dehydrogenase. L-lactate dehydrogenase A chain (Homo sapiens), P00338. purified LDHA, NADH/diaphorase-resazurin fluorescence; active compounds read low. activity change, % (values are at about 110 or 230 µM). actives 0.15% (n = 480,000). AID 1347041, 2019; in the data active = activity change below about -30%; inconclusive = mostly about -25% to -30%
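Remaining NADH was detected by diaphorase (0.133 mg/mL) converting 37 µM resazurin to fluorescent resorufin, read at 0 and 20 minutes. The preceding 5-minute room-temperature reaction used 2 nM LDHA, 0.2 mM sodium pyruvate and 0.06 mM NADH at pH 7.4.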
Menin MLL FP FL: qHTS Assay for Inhibitors Targeting the Menin-MLL Interaction in MLL Related Leukemias: Competition With Fluorescein Labeled MLL-derived Peptide | FP activity change, % at 61.4 µM | Fluorescence polarization, fluorescein-MLL peptide displacement from menin | 290,000 tested, under 10 active; active = well fitted curve in the direction sought with a large enough effect in the polarisation, not every such curve was filed as active; inconclusive = small, poorly fitted or top-dose-only effect, or effect the other way, or a change in a side signal; inactive = no such curve, though single readings can be large or run the other way; the % refers to the polarisation
IDH1 autofl: qHTS for Inhibitors of mutant isocitrate dehydrogenase 1 (IDH1): Cherrypicks Autofluorescence Interference | Resorufin detection reagent fluorescence interference, cell-free | inhibition of signal, % at 51.2 µM | 750 tested, under 10 active | shares compounds with mIDH1 inhibitor | AID 623980, 2012
IDH1 WT: qHTS for Inhibitors of mutant isocitrate dehydrogenase 1 (IDH1): Cherrypicks in WT IDH1; shares compounds with mIDH1 inhibitor; actives 9% (n = 750); WT IDH1 enzyme, NADPH diaphorase/resazurin fluorescence; Potency, µM (series often up to 115 µM), most hits filed as inhibitors; AID 623995, 2012; also: nearly all actives have a fitted effect of over 55% in size
Target sequence (O75874 whole entry, looked up): as the sequence (O75874 whole entry R132H, stated change not applied) above, with H132R counted along it
IDH1 R132H conf: qHTS for Inhibitors of mutant isocitrate dehydrogenase 1 (IDH1): Confirmation of Cherrypicks | shares compounds with mIDH1 inhibitor | IDH1 R132H enzyme, NADPH diaphorase/resazurin fluorescence | Potency, µM (series often up to 76.6 µM), actives largely listed as inhibitors | actives 83% (n = 750); also: nearly all actives have a fitted effect of over 50% in size
Hits are given with their value; 0 = inactive; ? = inconclusive; - = no result shown. Rows were chosen to be rich in hits. Some 0.54% of all compounds tested hit in one or more screens of this group. Unless noted, calls follow the shape of the dose curve; as a rule, active = well fitted curve in the direction sought with a large enough effect; inconclusive = small, poorly fitted or top-dose-only effect, or another doubt; inactive = no such curve, though single readings can be large; an effect the other way counts as inactive or inconclusive.

SMILES	pAkt inh	Menin-MLL TR inh	CXXC DNA block	mIDH1 inhibitor	LDHA block	Menin MLL FP FL	IDH1 autofl	IDH1 WT	IDH1 R132H conf
CC(C)C[C@@H](C)C(=O)N(Cc1ccccc1)c1ccccc1	0	-	-	0	0	-	-	-	-
Cc1csc(SC(C)C(=O)c2ccc(F)cc2)n1 (configuration not stated)	-	-	-	-	0	-	-	-	-
COc1ccc2nc(NC(=O)c3cc(-c4ccccc4)on3)sc2c1	-	-	-	-	0	-	-	-	-
O=C(CSCC(O)c1ccccc1)NC(=O)NCC(F)(F)F (configuration not stated)	-	-	-	-	0	-	-	-	-
C(=Nc1ccccc1)c1ccc(-c2cccs2)s1	-	-	-	-	0	-	-	-	-
Cc1ccc(C2C3CSCC=C3C(C#N)=C(N)C2(C#N)C#N)cc1 (configuration not stated)	0	0	0	?	0	?	0	0	39.8µM
CCC(=O)Nc1ccc2oc(-c3ccc(C)c(Cl)c3)nc2c1	-	-	-	-	0	-	-	-	-
C[n+]1c(/C=C/c2ccc(O)cc2)ccc2ccccc21	0	0	0	0	0	0	-	-	-
COc1c(OC(C)=O)ccc(/C=C/c2ccc3ccccc3n2)c1[N+](=O)[O-]	0	?	0	?	0	0	0	0	32µM
N#Cc1c(C(F)(F)F)cc(-c2ccccc2)nc1SCc1ccccc1	-	-	-	-	0	-	-	-	-
C[C@H]1CN([C@@H](C)CO)C(=O)c2cccc(NC(=O)Nc3ccc(C(F)(F)F)cc3)c2O[C@@H]1CN(C)S(=O)(=O)c1ccccc1	0	-	-	?	0	-	0	0	?
Cc1ccc([C@@H]2C3COCC=C3C(C#N)=C(N)C2(C#N)C#N)o1 (some centres not stated)	0	0	0	?	0	?	0	0	?
CC(C)(C)NC(=O)CSc1nc2ccc(Nc3nc(N4CCOCC4)nc(N4CCOCC4)n3)cc2s1	0	0	0	?	0	0	0	0	20µM
COc1ccc(Br)c(C(=O)Nc2ccc3oc(=O)ccc3c2)c1	-	-	-	-	0	-	-	-	-
COc1ccc(-c2cc(-c3nnc(COC(=O)c4ccc(O)cc4)o3)c3ccccc3n2)cc1OC	0	?	?	?	0	0	0	0	?
COc1ccc(-c2c(C)c3ccc(OCC(=O)OC(C)C)cc3oc2=O)cc1	-	-	-	-	0	-	-	-	-
COc1cc(C2C3CN(C)CC=C3C(C#N)=C(N)C2(C#N)C#N)ccc1OC(C)C (configuration not stated)	0	0	0	?	0	?	0	0	0
CN(C(=O)CSc1nc(-c2ccc(C(C)(C)C)cc2)c(C#N)c(=O)[nH]1)C1CCCCC1	0	0	0	?	0	0	0	?	45µM
CN(Cc1ccccc1N1CCCC1)C(=O)c1nn(C)c(=O)c2ccccc12	-	-	-	-	0	-	-	-	-
CC1CCc2sc(C(=O)OCC(=O)Nc3ccc([N+](=O)[O-])cc3C(F)(F)F)cc2C1 (configuration not stated)	-	-	-	-	0	-	-	-	-
COc1cccc(OC)c1C(=O)Oc1ccc2c(c1)O/C(=C\c1ccncc1)C2=O	0	0	0	?	0	0	0	0	20µM
CC(C)NC(=O)/C(C#N)=C/c1c[nH]c2ccccc12	-	-	-	-	0	-	-	-	-
COC(=O)[C@@]12CCCCN1[C@H](c1ccc(-c3ccc4c(c3)OCO4)c(OC)c1)[C@@H]1C(=O)N(C)C(=O)[C@@H]12	0	-	-	?	0	-	0	0	11µM
COCCN1C(=O)c2[nH]nc(-c3cc(C)ccc3O)c2C1c1ccc(C(C)C)cc1 (configuration not stated)	-	-	-	?	0	-	0	0	32µM
COc1ccc(C(C(=O)NC2CCCC2)N(C(=O)c2ccco2)c2cc3c(cc2C(C)=O)OCO3)cc1OC (configuration not stated)	0	0	0	0	0	0	-	-	-
SMILES	pAkt inh	Menin-MLL TR inh	CXXC DNA block	mIDH1 inhibitor	LDHA block	Menin MLL FP FL	IDH1 autofl	IDH1 WT	IDH1 R132H conf
O=C(NC1CCCC1)C(c1ccccc1)N(Cc1ccco1)C(=O)Cc1cccs1 (configuration not stated)	0	0	0	?	0	0	0	0	28µM
COc1ccc(N(C)C(=O)c2ccc3c(Cl)c4c(nc3c2)CCCC4)c(OC)c1	0	?	0	?	0	0	0	0	40µM
COc1cccc(C2Nc3ccccc3C(=O)N2c2ccc(F)cc2)c1O (configuration not stated)	0	0	?	0	0	0	-	-	-
COc1cc2c(c3oc(-c4ccccc4)cc(=O)c13)C=CC(C)(C)O2	0	0	0	40µM	0	0	0	28µM	22µM
Cc1c(/C=N/NC(=O)c2cc(=O)[nH]c(=O)[nH]2)c2ccccn2c1C(=O)c1ccccc1	0	-	0	?	0	0	0	?	14µM
COc1c(C)cccc1C(=O)Nc1ccc2oc(-c3ccncc3)nc2c1	-	-	-	-	0	-	-	-	-
C=C(C)Cc1c(C)c(C#N)c2nc3ccccc3n2c1N1CCCCC1	0	?	0	?	0	0	0	0	14µM
CC/C(=C\C1CCCCC1)C(NP(=O)(c1ccccc1)c1ccccc1)c1ccccc1 (configuration not stated)	0	0	0	28µM	0	0	0	0	22µM
NC(=O)CN1C(=O)/C(=c2\sc3nc(=O)c(Cc4ccccc4)nn3c2=O)c2ccccc21	0	-	0	?	0	0	0	0	0
COc1cc(C2(c3ccc(O)c(OC)c3)C(=O)Nc3c(Br)cc(Br)cc32)ccc1O	0	-	-	52µM	0	-	0	?	40µM
COc1ccc(-n2cc(-c3ccccc3)c3c(NC4CCCC4)ncnc32)cc1	-	-	-	31.6µM	0	-	0	0	14.1µM
COC(=O)c1c(NC(C)=O)sc(Cc2ccccc2)c1C	0	-	0	?	0	0	0	0	50µM
